{"source": "paper PMC7862700", "about": "“An all-to-all approach to the identification of sequence-specific readers for epigenetic DNA modifications on cytosine”", "experiment_in_all_cases": "DAPPL (digital affinity profiling via proximity ligation, sequencing); 10 mM Tris-HCl pH 7.5, 50 mM NaCl, 1 mM DTT, 4% glycerol, room temperature, 30 min; GST-TFs on glutathione beads, 16-mer random dsDNA library, 0.1% formaldehyde crosslink after washing; high values mean tight binding", "settings_in_all_cases": "protein: recombinant; tags: N-terminal GST; dsDNA, one strand shown", "key": {"ELK4": {"biological_target": "T1, ELK4 (Homo sapiens, UniProt P28324-2 1-405)", "T1 sequence": "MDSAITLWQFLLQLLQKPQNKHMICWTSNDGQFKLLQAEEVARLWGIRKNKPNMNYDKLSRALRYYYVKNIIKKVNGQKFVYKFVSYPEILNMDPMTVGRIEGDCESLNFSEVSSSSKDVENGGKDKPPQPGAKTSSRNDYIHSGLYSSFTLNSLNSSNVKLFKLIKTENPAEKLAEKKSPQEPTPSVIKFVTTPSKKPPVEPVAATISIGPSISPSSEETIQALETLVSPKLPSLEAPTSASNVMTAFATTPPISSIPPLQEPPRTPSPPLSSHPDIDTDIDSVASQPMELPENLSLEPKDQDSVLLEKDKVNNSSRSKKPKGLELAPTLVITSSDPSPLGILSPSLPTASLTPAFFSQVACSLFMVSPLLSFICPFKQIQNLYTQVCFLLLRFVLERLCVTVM", "summary_of_the_method": "(§1)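 GST fusions of human transcription factors were expressed in yeast and captured with glutathione beads. Once given DNA barcodes and pooled alongside a tag-only sample, they were incubated for 30 min at room temperature with 200 nmole of a random double-stranded 16-mer DNA library in Tris/NaCl/DTT/glycerol buffer, then washed, crosslinked (0.1% formaldehyde), proximity-ligated, PCR-amplified and sequenced on an Illumina NextSeq500. The binding signal of each hexamer is its read frequency for a factor divided by its frequency for the tag-only sample.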"}, "ELF3": {"biological_target": "T2, ELF3 (Homo sapiens, UniProt P78545 1-371)", "T2 sequence": "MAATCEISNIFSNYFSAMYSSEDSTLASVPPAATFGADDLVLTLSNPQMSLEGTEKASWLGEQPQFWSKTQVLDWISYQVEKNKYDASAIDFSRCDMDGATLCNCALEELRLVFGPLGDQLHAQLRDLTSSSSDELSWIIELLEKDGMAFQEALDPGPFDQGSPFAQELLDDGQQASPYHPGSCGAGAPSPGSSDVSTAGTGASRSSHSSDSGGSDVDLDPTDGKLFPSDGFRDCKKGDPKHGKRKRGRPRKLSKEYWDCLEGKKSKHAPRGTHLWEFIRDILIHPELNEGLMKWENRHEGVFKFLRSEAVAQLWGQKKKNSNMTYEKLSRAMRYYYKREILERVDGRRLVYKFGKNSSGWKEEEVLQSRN", "summary_of_the_method": "as §1"}, "ETV1": {"biological_target": "ETV1 (Homo sapiens, UniProt P50549 1-477)", "sequence (P50549 whole entry)": "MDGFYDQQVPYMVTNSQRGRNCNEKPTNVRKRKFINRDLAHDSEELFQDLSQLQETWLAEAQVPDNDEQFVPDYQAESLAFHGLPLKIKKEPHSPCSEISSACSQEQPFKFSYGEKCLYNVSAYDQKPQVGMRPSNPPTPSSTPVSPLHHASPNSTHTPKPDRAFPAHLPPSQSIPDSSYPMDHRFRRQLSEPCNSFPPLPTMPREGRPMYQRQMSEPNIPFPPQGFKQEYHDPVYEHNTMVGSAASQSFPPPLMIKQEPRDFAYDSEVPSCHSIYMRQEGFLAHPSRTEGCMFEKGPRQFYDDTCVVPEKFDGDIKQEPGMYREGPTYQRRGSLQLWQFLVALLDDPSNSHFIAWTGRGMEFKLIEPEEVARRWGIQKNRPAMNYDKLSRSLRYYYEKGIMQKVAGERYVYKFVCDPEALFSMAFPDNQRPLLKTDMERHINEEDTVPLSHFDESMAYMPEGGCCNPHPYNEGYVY", "summary_of_the_method": "as §1"}, "ERF": {"biological_target": "T3, ERF (Homo sapiens, UniProt P50548 1-548)", "T3 sequence": "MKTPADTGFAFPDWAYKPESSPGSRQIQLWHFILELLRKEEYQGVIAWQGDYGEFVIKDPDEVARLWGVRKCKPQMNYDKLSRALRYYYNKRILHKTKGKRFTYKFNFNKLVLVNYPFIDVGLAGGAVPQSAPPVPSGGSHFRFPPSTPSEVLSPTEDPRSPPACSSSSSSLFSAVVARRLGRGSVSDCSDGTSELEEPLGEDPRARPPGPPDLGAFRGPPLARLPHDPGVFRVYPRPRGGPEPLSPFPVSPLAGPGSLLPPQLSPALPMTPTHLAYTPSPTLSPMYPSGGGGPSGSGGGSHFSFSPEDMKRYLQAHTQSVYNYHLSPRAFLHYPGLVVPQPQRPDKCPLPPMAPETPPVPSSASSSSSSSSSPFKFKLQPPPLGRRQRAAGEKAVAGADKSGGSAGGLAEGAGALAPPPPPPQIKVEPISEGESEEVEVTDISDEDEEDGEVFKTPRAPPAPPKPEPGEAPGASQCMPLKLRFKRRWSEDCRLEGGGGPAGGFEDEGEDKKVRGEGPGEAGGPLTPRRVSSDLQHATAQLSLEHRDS", "summary_of_the_method": "as §1"}, "ETV3L": {"biological_target": "T4, ETV3L (Homo sapiens, UniProt Q6ZN32 1-361)", "T4 sequence": "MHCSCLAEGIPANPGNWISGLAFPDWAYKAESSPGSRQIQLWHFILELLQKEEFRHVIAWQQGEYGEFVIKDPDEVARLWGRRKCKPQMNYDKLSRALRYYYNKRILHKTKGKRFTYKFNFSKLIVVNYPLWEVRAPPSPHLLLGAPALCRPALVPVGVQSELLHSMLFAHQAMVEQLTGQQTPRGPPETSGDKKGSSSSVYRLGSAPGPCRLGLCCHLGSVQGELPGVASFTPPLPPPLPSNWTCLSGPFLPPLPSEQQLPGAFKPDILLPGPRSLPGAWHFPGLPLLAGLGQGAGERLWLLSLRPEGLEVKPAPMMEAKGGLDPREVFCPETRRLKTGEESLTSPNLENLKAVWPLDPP", "summary_of_the_method": "as §1"}, "ETS2": {"biological_target": "T5, ETS2 (Homo sapiens, UniProt P15036 1-469)", "T5 sequence": "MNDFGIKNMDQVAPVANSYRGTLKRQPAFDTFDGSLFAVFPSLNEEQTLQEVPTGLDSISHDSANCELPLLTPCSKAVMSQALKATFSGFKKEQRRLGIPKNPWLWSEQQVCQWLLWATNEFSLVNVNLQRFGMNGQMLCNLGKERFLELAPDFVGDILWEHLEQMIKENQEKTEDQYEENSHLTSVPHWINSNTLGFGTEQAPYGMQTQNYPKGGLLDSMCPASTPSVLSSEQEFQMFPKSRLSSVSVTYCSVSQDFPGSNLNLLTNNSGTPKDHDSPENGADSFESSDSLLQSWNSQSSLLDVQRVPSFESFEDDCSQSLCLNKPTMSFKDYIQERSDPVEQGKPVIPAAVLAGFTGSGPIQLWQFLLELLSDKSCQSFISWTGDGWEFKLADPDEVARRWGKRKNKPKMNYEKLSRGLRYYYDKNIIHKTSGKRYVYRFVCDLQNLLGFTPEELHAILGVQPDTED", "summary_of_the_method": "as §1"}, "SPDEF": {"biological_target": "T6, SPDEF (Homo sapiens, UniProt O95238 1-335)", "T6 sequence": "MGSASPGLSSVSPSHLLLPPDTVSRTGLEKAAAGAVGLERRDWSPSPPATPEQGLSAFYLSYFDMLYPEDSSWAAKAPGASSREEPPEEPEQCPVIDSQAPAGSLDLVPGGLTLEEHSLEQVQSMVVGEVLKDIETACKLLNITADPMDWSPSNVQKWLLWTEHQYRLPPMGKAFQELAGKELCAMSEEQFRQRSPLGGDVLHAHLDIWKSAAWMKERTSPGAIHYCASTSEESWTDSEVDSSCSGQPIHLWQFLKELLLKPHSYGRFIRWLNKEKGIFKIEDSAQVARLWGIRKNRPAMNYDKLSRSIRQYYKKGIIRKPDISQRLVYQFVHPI", "summary_of_the_method": "as §1"}, "ETV7": {"biological_target": "T7, ETV7 (Homo sapiens, UniProt Q9Y603 1-341)", "T7 sequence": "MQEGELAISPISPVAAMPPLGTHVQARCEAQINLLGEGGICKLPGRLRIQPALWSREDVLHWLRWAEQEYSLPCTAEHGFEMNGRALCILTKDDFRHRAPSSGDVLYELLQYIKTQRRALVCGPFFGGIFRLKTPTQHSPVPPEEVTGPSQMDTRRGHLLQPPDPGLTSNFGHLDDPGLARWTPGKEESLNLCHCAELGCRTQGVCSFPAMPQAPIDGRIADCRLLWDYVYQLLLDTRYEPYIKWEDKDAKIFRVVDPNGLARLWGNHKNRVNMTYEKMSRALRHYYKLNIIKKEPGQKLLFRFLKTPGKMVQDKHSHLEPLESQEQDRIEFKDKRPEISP", "summary_of_the_method": "as §1"}, "ETV3": {"biological_target": "T8, ETV3 (Homo sapiens, UniProt P41162-2 1-143)", "T8 sequence": "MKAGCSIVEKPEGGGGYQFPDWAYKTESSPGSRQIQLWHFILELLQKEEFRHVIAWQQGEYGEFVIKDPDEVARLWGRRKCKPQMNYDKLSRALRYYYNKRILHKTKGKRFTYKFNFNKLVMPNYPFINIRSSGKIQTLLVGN", "summary_of_the_method": "as §1"}, "ETV6": {"biological_target": "ETV6 (Homo sapiens, UniProt P41212 1-452)", "sequence (P41212 whole entry)": "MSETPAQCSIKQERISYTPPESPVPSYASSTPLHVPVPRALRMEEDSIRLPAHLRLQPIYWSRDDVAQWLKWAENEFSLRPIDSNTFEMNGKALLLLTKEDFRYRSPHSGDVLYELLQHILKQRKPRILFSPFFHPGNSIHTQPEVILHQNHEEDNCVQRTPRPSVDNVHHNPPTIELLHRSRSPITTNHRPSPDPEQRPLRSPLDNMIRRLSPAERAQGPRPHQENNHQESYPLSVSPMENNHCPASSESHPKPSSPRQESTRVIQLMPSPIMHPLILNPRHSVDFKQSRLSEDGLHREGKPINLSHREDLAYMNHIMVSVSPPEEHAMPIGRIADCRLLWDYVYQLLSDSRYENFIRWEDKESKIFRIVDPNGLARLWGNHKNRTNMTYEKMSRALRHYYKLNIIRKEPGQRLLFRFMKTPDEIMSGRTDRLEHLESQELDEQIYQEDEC", "summary_of_the_method": "as §1"}}, "data": [{"sequence": "AAGATC", "values": [{"measurement": "binding signal", "setting": "ELK4", "value": "1.01 fold enrichment (6-mer frequency, TF over GST control)"}, {"measurement": "binding signal", "setting": "ELF3", "value": "1.15 fold enrichment (6-mer frequency, TF over GST control)"}, {"measurement": "binding signal", "setting": "ETV1", "value": "1.08 fold enrichment (6-mer frequency, TF over GST control)"}, {"measurement": "binding signal", "setting": "ERF", "value": "1.12 fold enrichment (6-mer frequency, TF over GST control)"}, {"measurement": "binding signal", "setting": "ETV3L", "value": "1.03 fold enrichment (6-mer frequency, TF over GST control)"}, {"measurement": "binding signal", "setting": "ETS2", "value": "1.05 fold enrichment (6-mer frequency, TF over GST control)"}, {"measurement": "binding signal", "setting": "SPDEF", "value": "1.27 fold enrichment (6-mer frequency, TF over GST control)"}, {"measurement": "binding signal", "setting": "ETV7", "value": "1.08 fold enrichment (6-mer frequency, TF over GST control)"}, {"measurement": "binding signal", "setting": "ETV3", "value": "1.12 fold enrichment (6-mer frequency, TF over GST control)"}, {"measurement": "binding signal", "setting": "ETV6", "value": "1.01 fold enrichment (6-mer frequency, TF over GST control)"}]}]}
